These results are taken from PubChem BioAssay (EPA / NIEHS).

Where “and” joins values, the source holds several entries; their conditions need not be identical. Equal entries are not always repeated. Some compounds were tested as several samples or in several runs, with calls that do not always agree. Calls of active or inactive are those of the source. The calls were made as follows: active = hit-call score of the fitted dose curve at least 0.9, where 1 is the maximum; inactive = score below 0.9.

The term AC50 denotes the concentration at which the activity in the assay is half-maximal.

Read-out in experiment [1]: Monocyte Chemoattractant Protein-1 (MCP1), CCL2 (gene 6347)
Briefly: BSK_LPS_MCP1: BioMAP Diversity Plus: LPS Assay for Monocyte Chemoattractant Protein-1 (MCP1) Biomarker Activity (AID 2283081).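 As to AC50: secreted MCP-1 protein quantified by ELISA in culture supernatant.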 To be noted: primary human HUVEC with PBMC; actives raise or lower the signal. The gist of the method:
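HUVEC plus PBMC co-culture (human primary cells, LPS system) exposed to test chemical for 24 h; MCP-1 measured by ELISA. Bidirectional curve fitting against DMSO baseline; parallel SRB total-protein staining flags overt cytotoxicity.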

The nature of experiment [2]: BSK_LPS_PGE2: BioMAP Diversity Plus: LPS Assay for Prostaglandin E2 (PGE2) Biomarker Activity (AID 2283082). To be noted: primary human HUVEC with PBMC; actives raise or lower the signal. In a few lines: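 Endpoint derived from bidirectional curve fitting versus DMSO of ELISA-measured PGE2 in LPS-stimulated human primary vascular co-culture (HUVEC with PBMC) harvested at 24 h.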

Read-out in experiment [3]: Macrophage colony-stimulating factor (MCSF), CSF1 (gene 1435)
In words: BSK_LPS_MCSF: BioMAP Diversity Plus: LPS Assay for Macrophage colony-stimulating factor (MCSF) Biomarker Activity (AID 2283083). The note with it: primary human HUVEC with PBMC; actives raise or lower the signal. In a few lines:
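Human umbilical vein endothelial cells co-cultured with peripheral blood mononuclear cells were exposed to compound for 24 h. M-CSF levels were measured by ELISA, and bidirectional curve fitting used DMSO as the negative control and baseline.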

Read-out in experiment [4]: Tissue Factor, F3 (gene 2152)
In words: BSK_LPS_TissueFactor: BioMAP Diversity Plus: LPS Assay for Tissue Factor Biomarker Activity (AID 2283084). To be noted: primary human HUVEC with PBMC; actives raise or lower the signal. The gist of the method:
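Human umbilical vein endothelial cells co-cultured with peripheral blood mononuclear cells were dosed and stimulated with LPS. Cell-surface CD142 was quantified by ELISA at 24 h. Activity was fitted bidirectionally against DMSO baseline.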

Read-out in experiment [5]: Tumor necrosis factor (Homo sapiens) (UniProt P01375)
Briefly: BSK_LPS_TNFa: BioMAP Diversity Plus: LPS Assay for Tumour Necrosis Factor alpha (TNFa) Biomarker Activity (AID 2283085). The note with it: primary human HUVEC with PBMC; actives raise or lower the signal. The gist of the method:
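Primary human vascular co-culture of HUVEC and PBMC; TNFa ELISA 24 h after treatment, analysed as increase or decrease relative to DMSO control.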

Read-out in experiment [6]: Vascular cell adhesion molecule 1 (VCAM1), VCAM1 (gene 7412)
In words: BSK_LPS_VCAM1: BioMAP Diversity Plus: LPS Assay for Vascular cell adhesion molecule 1 (VCAM1) Biomarker Activity (AID 2283086). To be noted: primary human HUVEC with PBMC; actives raise or lower the signal. In a few lines: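 Primary human vascular co-culture (umbilical vein endothelium plus PBMC) stimulated with LPS received chemical; 24 h later VCAM-1 was read by ELISA. Overt cytotoxicity was assessed by sulforhodamine B staining of parallel cultures at the same time point.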

Read-out in experiment [7]: CD40, CD40 (gene 958)
In words: BSK_SAg_CD40: BioMAP Diversity Plus: SAg Assay for CD40 Biomarker Activity (AID 2283088). The note with it: primary human HUVEC with PBMC; actives raise or lower the signal. The gist of the method:
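Human umbilical vein endothelial cells co-cultured with PBMC; CD40 levels measured by ELISA with fluorescence read-out 24 h after chemical dosing. Gain or loss of signal fitted bidirectionally against DMSO baseline.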

Read-out in experiment [8]: CD69, CD69 (gene 969)
In words: BSK_SAg_CD69: BioMAP Diversity Plus: SAg Assay for CD69 Biomarker Activity (AID 2283089).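 As to AC50: cell surface CD69 protein quantified by ELISA with fluorescence detection.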 To be noted: primary human HUVEC with PBMC; actives raise or lower the signal. In a few lines:
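Values derive from bidirectional fitting relative to DMSO vehicle. Cells: umbilical vein endothelium plus peripheral blood mononuclear cells, treated 24 h before fluorescent ELISA for CD69.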

Read-out in experiment [9]: Monocyte Chemoattractant Protein-1 (MCP1), CCL2 (gene 6347)
Briefly: BSK_SAg_MCP1: BioMAP Diversity Plus: SAg Assay for Monocyte Chemoattractant Protein-1 (MCP1) Biomarker Activity (AID 2283090). The note with it: primary human HUVEC with PBMC; actives raise or lower the signal. In a few lines: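 MCP-1 levels in the endothelial–PBMC SAg co-culture were quantified by ELISA at 24 h post-dosing; both increases and decreases versus DMSO scored. Cytotoxicity monitored by SRB total protein in parallel cultures.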

Read-out in experiment [10]: E-selectin (Homo sapiens) (UniProt P16581)
In words: BSK_SAg_Eselectin: BioMAP Diversity Plus: SAg Assay for Eselectin Biomarker Activity (AID 2283091). To be noted: primary human HUVEC with PBMC; actives raise or lower the signal. The gist of the method:
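HUVEC co-cultured with PBMC, compound dosed then read at 24 h; E-selectin measured by ELISA. Activity fitted bidirectionally against DMSO as negative control and baseline.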

Read-out in experiment [11]: Monokine induced gamma interferon (MIG), CXCL9 (gene 4283)
Briefly: BSK_SAg_MIG: BioMAP Diversity Plus: SAg Assay for Monokine induced gamma interferon (MIG) Biomarker Activity (AID 2283092). To be noted: primary human HUVEC with PBMC; actives raise or lower the signal. In a few lines:
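Values reflect bidirectional fitting of ELISA-measured MIG against DMSO vehicle, taken 24 h after dosing of a co-culture of human umbilical vein endothelial cells and peripheral blood mononuclear cells.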

The nature of experiment [12]: BSK_SAg_PBMCCytotoxicity: PBMC Cytotoxicity Assessment in the BioMAP Diversity Plus: SAg Assay (AID 2283093).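 Also: PBMC viability measured as Alamar Blue reduction fluorescence at 546/580 nm; fitted both ways against DMSO so a hit may be loss or gain of signal.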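 As to AC50: PBMC superantigen activated with SEB plus TSST-1 one hour after compound addition.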 The note with it: primary human HUVEC with PBMC. In a few lines: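 Human umbilical vein endothelial cells co-cultured with PBMC; PBMC (75,000/well) pre-treated with compound 1 h, then activated with SEB and TSST-1 (20 ng/mL final each) for 90 h. Alamar Blue added 6 h, fluorescence 546/580 nm; bidirectional fit versus DMSO.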

Read-out in experiment [13]: Interleukin-8 (IL8), CXCL8 (gene 3576)
Briefly: BSK_SAg_IL8: BioMAP Diversity Plus: SAg Assay for Interleukin-8 (IL8) Biomarker Activity (AID 2283094). To be noted: primary human HUVEC with PBMC; actives raise or lower the signal. The gist of the method: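 In this co-culture of human umbilical vein endothelium with peripheral blood mononuclear cells, IL-8 is assayed by ELISA at 24 h. DMSO serves as baseline for bidirectional curve fitting.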

Experiment [14] in a line: BSK_SAg_Proliferation: Cell Proliferation Assessment in the BioMAP Diversity Plus: SAg Assay (AID 2283095).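 Also: relative cell number as total protein by SRB absorbance in sub-confluent culture.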 To be noted: primary human HUVEC with PBMC. The gist of the method:
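Readout is SRB-stained protein (560 nm) in a primary human HUVEC and PBMC co-culture; sub-confluent cultures are read at 96 h. Activity is fitted bidirectionally using DMSO as baseline.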

Experiment [15] is described as follows: BSK_SAg_SRB: Viability Assessment in the BioMAP Diversity Plus: SAg Assay (AID 2283096).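 Also: cells read one day after compound addition; hits may be either gain or loss of signal compared with DMSO.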 The note with it: primary human HUVEC with PBMC. In a few lines: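 Endothelial/PBMC primary human co-culture; compound 24 h; fix 10% TCA, stain 0.1% SRB, A560; protein content as cytotoxicity proxy; bidirectional curve fit, DMSO = baseline.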

Chain of Tumor necrosis factor (Homo sapiens) (P01375 whole entry, looked up): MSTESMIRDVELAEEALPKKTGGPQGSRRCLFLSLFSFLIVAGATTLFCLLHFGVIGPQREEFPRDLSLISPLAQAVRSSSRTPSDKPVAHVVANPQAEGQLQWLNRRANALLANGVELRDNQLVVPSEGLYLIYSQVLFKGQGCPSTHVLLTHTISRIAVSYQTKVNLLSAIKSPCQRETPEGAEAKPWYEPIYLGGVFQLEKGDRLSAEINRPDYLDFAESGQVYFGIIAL
Chain of E-selectin (Homo sapiens) (P16581 whole entry, looked up): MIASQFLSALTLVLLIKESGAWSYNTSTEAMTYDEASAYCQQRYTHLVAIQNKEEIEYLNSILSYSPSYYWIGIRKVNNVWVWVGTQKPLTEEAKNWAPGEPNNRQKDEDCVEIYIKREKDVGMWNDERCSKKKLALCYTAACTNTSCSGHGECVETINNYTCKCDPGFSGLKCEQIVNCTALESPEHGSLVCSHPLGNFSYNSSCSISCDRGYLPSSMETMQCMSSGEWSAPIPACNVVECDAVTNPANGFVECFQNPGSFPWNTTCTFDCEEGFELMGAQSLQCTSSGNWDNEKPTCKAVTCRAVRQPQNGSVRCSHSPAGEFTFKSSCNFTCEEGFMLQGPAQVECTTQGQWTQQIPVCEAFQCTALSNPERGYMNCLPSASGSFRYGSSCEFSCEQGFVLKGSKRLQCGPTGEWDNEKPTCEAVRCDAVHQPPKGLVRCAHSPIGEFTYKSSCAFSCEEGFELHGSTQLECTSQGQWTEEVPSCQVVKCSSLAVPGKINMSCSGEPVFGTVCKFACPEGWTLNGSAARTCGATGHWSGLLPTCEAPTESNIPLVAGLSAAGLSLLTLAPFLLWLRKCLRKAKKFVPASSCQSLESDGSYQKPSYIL

Consider `OCCCC(F)(F)C(F)(F)C(F)(F)C(F)(F)C(F)(F)C(F)(F)C(F)(F)F`, for which the AC50 was 44.7 µM (active) and 44.2 µM (active) in experiment [1]; 46 µM (active) and 47.8 µM (active) in [3]; 49.9 µM (active) and 45.5 µM (active) in [4]; 48 µM (active) and 25.8 µM (active) in experiment [5]; 51.4 µM (active) and 43.6 µM (active) in experiment [6]; 48 µM (active) and 50.1 µM (active) in experiment [7]. For the same compound, the AC50 in [8] was 42.4 µM (active) and 41.7 µM (active); in experiment [9], 43.2 µM (active) and 46.3 µM (active); in experiment [10], 44.2 µM (active) and 38.8 µM (active); in [11], 54 µM (active) and 50.8 µM (active); in experiment [12], 14.4 µM (active) and 14.8 µM (active); in experiment [13], 23.3 µM (active) and 50.1 µM (active). Moreover, the AC50 is 16.8 µM (active) and 16.3 µM (active) in experiment [14]; 51.4 µM (active) and 44.9 µM (active) in experiment [15]. For the same compound, the outcome in experiment [2] was inactive.

With `FC(F)(F)C(F)(F)C(F)(F)C(F)(F)CCI`, the outcome in [1], in experiment [2], in experiment [3], in experiment [4], in [5] and in [6] was inactive. Also, the outcome in experiment [7], in experiment [8], in [9], in experiment [10], in experiment [11] and in experiment [12] was inactive. The result in experiment [13] and in experiment [15] was inactive. Moreover, the AC50 in experiment [12] was 41.9 µM (active); in experiment [14], 30 µM (active).

With `CCCCC(CC)COP(=O)(O)OCC(CC)CCCC` (stereo unspecified), the result in experiment [1], in experiment [2], in [3], in experiment [4], in experiment [5] and in [6] was inactive. Moreover, the result in [7], in [8], in experiment [9], in [10], in experiment [11] and in experiment [12] was inactive. In addition, the result in [13], in experiment [14] and in [15] was inactive.

`OCCCC(F)(F)C(F)(F)C(F)(F)F`: the result in experiment [1], in [2], in experiment [3], in [4], in experiment [5] and in experiment [6] was inactive. The result in experiment [7], in experiment [8], in experiment [9], in experiment [10], in experiment [11] and in experiment [12] was inactive. Besides, the outcome in experiment [13], in [14] and in experiment [15] was inactive.

On to `O[Si](c1ccccc1)(c1ccccc1)c1ccccc1`, for which the concentration at half-maximal activity (AC50) in [1] is 28.9 µM (active); in [2], 11.6 µM (active); in experiment [3], 20 µM (active); in experiment [7], 29.6 µM (active); in experiment [8] it was 31.7 µM (active); in experiment [9] it was 32.5 µM (active). Besides, the AC50 was 31 µM (active) in experiment [10]; 31.1 µM (active) in experiment [11]; 30.5 µM (active) in experiment [12]; 20 µM (active) in [13]; 32.6 µM (active) in experiment [14]; 26.8 µM (active) in [15]. Further, the result in experiment [4], in experiment [5] and in experiment [6] was inactive.

For the compound `O=S(=O)(OCC(F)F)C(F)(F)F`, the outcome in [1], in [2], in experiment [3], in [4], in [5] and in [6] was inactive. The outcome in experiment [7], in [8], in experiment [9], in experiment [10], in experiment [11] and in [12] was inactive. Besides, the outcome in [13], in experiment [14] and in experiment [15] was inactive.

Regarding `CO[Si](OC)(c1ccccc1)c1ccccc1`, the result in experiment [1], in experiment [2], in experiment [3], in experiment [4], in experiment [5] and in experiment [6] was inactive. Further, the outcome in experiment [7], in [8], in experiment [9], in [10], in experiment [11] and in [13] was inactive. Moreover, the outcome in [15] was inactive. Moreover, the AC50 is 33.8 µM (active) in experiment [12] and 20 µM (active) in experiment [14].
